A selection: hits, their analogues and other compounds. The true share with any hit is near 1.3%.
gsp agonist: gsp mutant agonism; gsp mutant cells, cAMP HTRF, 30 min; Potency, µM (titrated, usually from 76.9 µM), hits mostly activators; 0.13% of 340,000 active; AID 624287; active = well fitted activation curve with a large enough effect; inconclusive = small, poorly fitted or top-dose-only effect, or another doubt; inactive = no such curve, though single readings can be large or run the other way; cell line not stated here;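 note: phosphodiesterase inhibitor Ro 20-1724 added with compounds to block cAMP breakdown; nearly all actives have a fitted effect of over 60% in size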
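Cells in DMEM/10% FBS with G418 were pretreated with compounds in DMSO plus […] (300 uM stock) for 30 min at 37C. cAMP was measured by HTRF (cAMP-d2 plus anti-cAMP antibody-K) after 30 min at room temperature.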
TSHR antagonist: human thyrotropin receptor antagonism | AID 504810 | P16473 | 0.2% of 330,000 active | activity change, negative = inhibition, % at 11.5 µM | TSHR-expressing cells, TSH-stimulated cAMP HTRF, 2 h; hits give low values;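 active = activity change below a set negative limit, meaning inhibition stronger than a set level, cut at about -70% in these data; inconclusive = activity change between two set negative limits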
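Freshly harvested TSHR cells receive pin-tooled compound, then EC80 TSH at 4nM final. After 2 hours at 37 deg C, antibody in lysis buffer and cAMP-d2 are added; 30 minutes at ambient temperature precede the HTRF read.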
gsp antag: gsp mutant antagonism. gsp-mutant cells, cAMP HTRF, 30 min. Potency, µM (doses to about 76.9 µM), usual class: inhibitors. 0.4% of 340,000 active. AID 624288; calls by dose curve; cell line not stated here;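 note: intracellular cAMP measured with PDE inhibitor Ro 20-1724 present during compound exposure; nearly all actives have a fitted effect of over 65% in size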
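Cells, 2000/well, grown 16–24 h in DMEM 10% FBS with 0.5 mg/ml G418, then compounds plus […] (300 uM addition stock), 30 min at 37C. cAMP read by HTRF (cAMP-d2 and anti-cAMP antibody-K in lysis buffer) after 30 min RT.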
pAkt inh: inhibitors of Akt phosphorylation; 0.32% of 360,000 active; activity change, % for hits at 50 µM; Neuro2A IGF-stimulated pAkt S473 HTRF, 20 min; hits give low values; in the data active = activity change below about -80%; inconclusive = mostly about -51% to -80%
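Neuro2A cells (4,500/well, DMEM with 0.5% FBS) were treated with compound at a single 50 µM final concentration, stimulated with 6 nM IGF for 20 min at 37 °C, and lysed. Phospho-Akt Ser473 was read by HTRF as 665/615 ratio ×10^4.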
RXFP1 ag: RXFP1 (human) receptor agonism; Q9HBX9; HEK293T-RXFP1 cAMP TR-FRET, 30 min; response scale: percent of porcine relaxin response, buffer zero; Potency, µM (doses to about 57.5 µM), usual class: activators; 0.3% of 370,000 active; AID 2676; active = well fitted activation curve with a large enough effect; inconclusive = small, poorly fitted or top-dose-only effect; note: nearly all actives have a fitted effect of over 60% in size
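HEK293 cells stably expressing RXFP1, treated 30 min at 37C with compounds plus PDE4 inhibitor Ro 20174; cAMP measured by HTRF TR-FRET. Normalized to buffer and 29 nM porcine relaxin; EC50 by Hill fit.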
RXFP1 antag: antagonists of human relaxin receptor RXFP1; Q9HBX9; HEK293-RXFP1, relaxin-stimulated cAMP HTRF, 30 min; hits give low values; activity change, negative = inhibition, % at 57.5 µM; 0.59% of 350,000 active; AID 1259400;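 active = activity change of -60% or lower, but not beyond a set lower limit; inconclusive = change between -60% and -40%, or beyond the set limit; inactive = change above -40%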
Hits are given with their value; [ ] = dose if it differs, or a comment.

COc1ccc(NC(=O)CSc2nnnn2C2CCCCC2)cc1 was read as gsp agonist inactive, TSHR antagonist inactive, gsp antag inactive, pAkt inh inactive, RXFP1 ag inactive and RXFP1 antag -78.4.
`COC(=O)Nc1cc(C(=O)c2ccc(Cl)cc2Cl)c[nH]1` gave gsp agonist inactive, TSHR antagonist inactive, gsp antag inactive, pAkt inh inactive, RXFP1 ag inactive and RXFP1 antag inactive.
`COc1ccc(C(C)=O)cc1CC(=O)NCCCn1ccnc1` gave gsp agonist inactive[15.4 µM], TSHR antagonist inactive, gsp antag inactive, pAkt inh inactive, RXFP1 ag inactive and RXFP1 antag inactive.
`CN(C)Cc1cc2ccccc2c2c1COC2` gave gsp agonist inactive, TSHR antagonist inactive, gsp antag inactive, pAkt inh inactive, RXFP1 ag inactive and RXFP1 antag inactive.
For Cc1cc(C)cc(NS(=O)(=O)c2ccc(N3CCCCS3(=O)=O)cc2)c1 the results were RXFP1 ag inactive and RXFP1 antag inactive.
`COc1cccc(N(C)C(=S)Oc2ccc3c(c2)CCCC3)n1` gave RXFP1 antag -65.
For C[C@H]1C[C@H]2[C@@H]3CCC4=CC(=O)C=C[C@]4(C)[C@H]3C(=O)C[C@]2(C)[C@@]1(O)C(=O)CO the results were RXFP1 antag inactive.
Screening O=C(NCc1ccccn1)C1CCCN(Cc2cnn(-c3ccccc3)c2-n2cccc2)C1 (stereo unspecified) returned gsp agonist inactive, TSHR antagonist inactive, gsp antag inactive, pAkt inh -98%, RXFP1 ag inactive and RXFP1 antag inactive.
Screening O=C(CSc1nnc(C2CC2)n1-c1ccccc1)NCCc1ccccc1 returned gsp agonist inactive, TSHR antagonist inactive, gsp antag inactive[15.4 µM], pAkt inh -102%, RXFP1 ag inactive and RXFP1 antag inactive.
COCC(=O)Nc1c(C(=O)Nc2ccccc2OC)oc2ccccc12 was read as gsp agonist inactive, TSHR antagonist inactive, gsp antag inactive, pAkt inh inactive, RXFP1 ag inactive and RXFP1 antag inactive.
Screening CCOc1ccc(-c2nc(CCl)cs2)cc1 returned gsp agonist inactive, TSHR antagonist inactive, gsp antag inactive, pAkt inh inactive, RXFP1 ag inactive and RXFP1 antag inactive.
`CCn1c(SCc2ccc(C)cc2)nnc1C1CCN(S(=O)(=O)c2ccc(OC)cc2)CC1` gave gsp agonist inactive, TSHR antagonist inactive, gsp antag inactive, pAkt inh -130%, RXFP1 ag inactive and RXFP1 antag inactive.
`Cc1ccc(S(=O)(=O)c2nc(-c3ccco3)oc2SC(C)c2ccccc2)cc1` (stereo unspecified) gave RXFP1 ag inactive and RXFP1 antag inactive.
`COc1ccc(S(=O)(=O)NCCc2sc3nc(-c4ccc(C)cc4)nn3c2C)cc1C` gave RXFP1 ag inactive and RXFP1 antag inactive.
CC(=O)c1ccc(NC(=O)c2cnn(-c3cccc(F)c3)c2-n2cccc2)cc1 was read as RXFP1 ag inactive and RXFP1 antag -68.
`CC(C)c1ccc(OCC(=O)Nc2cccc(C(=O)Nc3ccccc3C(=O)O)c2)cc1` gave gsp agonist inactive[15.4 µM], TSHR antagonist inactive, gsp antag inactive, pAkt inh inactive, RXFP1 ag inactive and RXFP1 antag -66.
Screening CC1CCCN(C(=O)COC(=O)CNC(=O)c2sc3ccccc3c2Cl)C1 (stereo unspecified) returned gsp agonist 31.6µM, TSHR antagonist inactive, gsp antag inactive, pAkt inh inactive, RXFP1 ag inconclusive and RXFP1 antag inactive.
Screening Cc1c(C(=O)OCc2nc3ccsc3c(=O)[nH]2)oc2ccccc12 returned gsp agonist inactive, TSHR antagonist inactive, gsp antag inactive, pAkt inh inactive, RXFP1 ag inactive and RXFP1 antag inactive.
C=CCSc1nsc(NC(=O)Nc2ccc(F)cc2)n1 was read as gsp agonist inactive, TSHR antagonist -81.8, gsp antag inactive, pAkt inh inactive, RXFP1 ag inactive and RXFP1 antag inactive.
For Cc1ccc(NC(=O)c2ccc3c(c2)N(CC(=O)N2CCCCC2)C(=O)C(C)(C)O3)cc1 the results were gsp agonist inactive, TSHR antagonist inactive, gsp antag inactive, pAkt inh -120.9%, RXFP1 ag inactive and RXFP1 antag inactive.
COc1ccc(S(=O)(=O)Nc2cccc(S(=O)(=O)N3CCCCC3)c2)cc1 was read as gsp agonist inconclusive, TSHR antagonist inactive, gsp antag inactive, pAkt inh inactive and RXFP1 antag inactive.
COc1ccc(Nc2nn3c(=O)c4cc5c(cc4nc3s2)OCO5)c(OC)c1 was read as RXFP1 ag inactive.
`CCN(CC)c1ccc(NC(=O)Nc2cccc3ccccc23)cc1` gave gsp agonist inactive[15.4 µM], TSHR antagonist inactive, gsp antag inactive, pAkt inh inactive, RXFP1 ag inactive and RXFP1 antag inactive.
For O=C(NC(=S)Nc1ccccc1)c1ccc(Br)o1 the results were gsp agonist inactive, TSHR antagonist inactive, gsp antag inactive, pAkt inh inactive, RXFP1 ag inactive and RXFP1 antag inactive.
`COC(=O)N/N=C/c1cccc(OCCSc2ccc(Cl)cc2)c1` gave gsp agonist inactive[15.4 µM], TSHR antagonist inactive, gsp antag inactive, pAkt inh inactive, RXFP1 ag inactive and RXFP1 antag -61.6.
CCc1cc2cc3c(cc2nc1SCC(=O)Nc1cc(C)on1)OCO3 was read as gsp agonist inconclusive, TSHR antagonist inactive, gsp antag inactive, pAkt inh inactive, RXFP1 ag 28.2µM and RXFP1 antag inactive.
Screening O=C(c1ccncc1)N1CCN(C2CCC(c3ccccc3)CC2)CC1 (stereo unspecified) returned gsp agonist inactive, TSHR antagonist inactive, gsp antag inactive, pAkt inh inactive, RXFP1 ag inactive and RXFP1 antag -64.
Screening O=C(CN(c1ccc(Br)cc1)S(=O)(=O)c1ccc(Cl)c([N+](=O)[O-])c1)NCCc1ccccc1 returned gsp agonist inactive[15.4 µM], TSHR antagonist inactive, gsp antag inactive, pAkt inh inactive, RXFP1 ag inactive and RXFP1 antag inactive.
`CC1C(=NO)C(C)C(c2ccccc2)NC1c1ccccc1` (stereo unspecified) gave gsp agonist inactive, TSHR antagonist inactive, gsp antag inactive, pAkt inh inactive, RXFP1 ag inactive and RXFP1 antag inactive.
O=C(c1ccc(Br)cc1)C(CN1CCOCC1)c1ccccc1 (stereo unspecified) was read as gsp agonist inactive[15.4 µM], TSHR antagonist inactive, gsp antag inactive, pAkt inh inactive, RXFP1 ag inactive and RXFP1 antag inconclusive.
`O=C(O)CCNc1ccc(NCCC(=O)O)c2c1C(=O)c1ccccc1C2=O` gave gsp agonist inconclusive, TSHR antagonist inactive, gsp antag inconclusive, pAkt inh inactive, RXFP1 ag inactive and RXFP1 antag -63.
O=C(CCCCCCCCC#CI)Oc1ccccc1 was read as RXFP1 antag inactive.
